Compounds without any hit were thinned out: in the full panel of roughly 83,000, 20% have a hit.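 Method: cells in 96-well plates; compound added at one concentration; 48 h incubation; percent growth measured; values under 10 scored active.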 Values without a mark were called inactive. The source made the active and inactive calls.
Tested on: A549/ATCC NSCLC
Assay: NCI-60 one-dose screen, 48 h (100 = growth as untreated, 0 = no growth, -100 = all killed)
Conditions: 10 µM unless noted
Method: Growth inhibition of the A549/ATCC human Non-Small Cell Lung tumor cell line is measured as a screen for anti-cancer activity. Cells are grown in 96 well plates and exposed to the test compound for 48 hours. Compounds are tested at a single concentration, which is 10^-5 M for most compounds. The reported endpoint is percent growth (GI% or GIPRCNT), where numbers from 0 - 100% represent growth inhibition, and numbers from -100% - 0 represent cell death. For example, a value of 40 represents 60% growth inhibition. A value of 0 means no net growth occurred over the course of the experiment. A value of -40 indicates 40% of cells at the beginning of the experiment died by the end of the experiment. A value of -100 means all cells are dead at the end of the experiment.
NCI-60 Human Tumor Cell Lines Screen was performed using the standard one-dose NCI protocol, which is described in more detail at https://dtp.cancer.gov/discovery_development/nci-60/default.htm.
Compounds with GIPRCNT values below 10 were considered active. Activity score was based on GIPRCNT using the following formula: […]
Score is 0 for GIPRCNT values of 100 or above, 50 for GIPRCNT values of 0, and 100 for GIPRCNT values of -100.

| Structure (SMILES) | growth |
| --- | --- |
| Cc1cc(O)cc2c1[C@H]1CC[C@]3(C)[C@@H](O)CC[C@H]3[C@@H]1C=C2 | 86.9% |
| O=C(N/N=C(\CS(=O)(=O)c1ccccc1)c1cc2cc(Br)ccc2oc1=O)c1ccccc1 | 95.3% |
| Clc1ccc2c(c1)C[C@H]1C[C@@H](c3cccs3)N2O1 | 98.2% |
| COc1ncnc2c1ncn2C/C(Br)=C(\Br)CCl | 9.47% (active) |
| Oc1ccccc1/C=N/Nc1nc2ccccc2s1 | 45% |
| Cc1ccc(-c2nnc(COc3ccc(-c4nnc(N)s4)cc3)o2)cc1 | 105% |
| O/N=C/c1cccs1 | 98% |
| O=C1/C(=C/c2ccccc2F)CNC/C1=C\c1ccccc1F | -11.1% (active) |
| COc1ccc2nc(-n3nc(C)cc3C)c(-n3nc(C)cc3C)nc2c1 | 115% |
| COc1cccc(C2C3=C(COC3=O)N(CCO)c3cc4c(cc32)OCO4)c1 (stereo not given) | 25.9% |
| O=C1/C(=C/c2ccc(Oc3ccccc3)cc2)N=C(c2ccccc2)N1CCc1cccs1 | 91.3% |
| COc1cccc2c(=O)c3c(sc12)c(NCCN(C)C)nc1ccccc13 | 7.73% (active) |
| Cc1ccc(S(=O)(=O)c2ccc3[nH]c(=O)[nH]c(=O)c3c2)cc1 | 80.7% |
| COc1ccc(/C=N\N2CCOCC2)cc1OC1CCCC1 | 99.8% |
| CCC(C)Oc1cc(/C=N/NC(=O)c2cnn3c2NC(c2ccccc2)C3)ccc1OC (stereo not given) | 43.6% |
| C=CC[P+](c1ccccc1)(c1ccccc1)c1ccccc1 | 69.6% |
| O=c1[nH]c(-c2ccccn2)nc2sc3c(c12)CCCCCC3 | 23.2% |
| COc1ccc(-c2c3c(N)c4c(nc3nc3c2c(C)nn3-c2ccccc2)CCCC4)cc1 | 76.6% |
| CC1(C)N=C(N)N=C(N)N1c1cccc(OCCOc2cccc([N+](=O)[O-])c2)c1 | 20.4% |
| COc1ccc(-c2c(-c3cc4c(c(OC)c3OC)OCO4)noc2N)cc1 | 24.1% |

| Structure (SMILES) | growth |
| --- | --- |
| COc1cc2nc(SCc3cc(OC)c(OC)c(OC)c3)n(-c3ccccc3OC)c(=O)c2cc1OC | 88% |
| CCOC(=O)c1cc2c(n(C)c1=O)-c1cnn(-c3ccc(OC)cc3)c1CC2 | 98.2% |
| O=C1CN2CCC1C/C2=C\c1ccnc2c(Cl)cccc12 (stereo not given) | 107% |
| c1ccc(-c2n(Cc3ccc4ccccc4n3)c3ccccc3[n+]2Cc2ccc3ccccc3n2)cc1 | 13.7% |
| Cc1cc(NS(=O)(=O)c2ccc(NC(=O)COc3ccc(-c4cc5ccccc5[nH]4)cc3)cc2)no1 | 30.1% |
| COc1nc2c(cc1S(=O)(=O)c1ccccc1)CCc1c-2cnn1-c1ccccc1Cl | 47.1% |
| COc1ccc(OC2=C(C#N)C(=N)N3c4ccccc4Sc4ccccc4C3N2)cc1 (stereo not given) | 104% |
| COc1ccc(C(=O)C2=CC(=O)C(=O)C2)cc1OC | 106% |
| CCCCC(O)Cn1ncc(C(=O)OCC)c1NC(=O)NCc1ccccc1C(F)(F)F (stereo not given) | 89.1% |
| O=c1c2cc(F)ccc2oc2c(NCCNCCO)nc3ccccc3c12 | 45.1% |
| COc1ccc(-c2[nH]ncc2Nc2cc(OC)c(OC)c(OC)c2)cc1 | 61.2% |
| COC(=O)c1c2c(c(C)[n+]([O-])c1C)C(=O)C=C(NCc1ccc(F)cc1)C2=O | -22.7% (active) |
| COc1ccc(-c2nc(Nc3ccc(F)cc3)nc(Nc3ccc4c(c3)nc(C)n4Cc3ccccc3)n2)cc1 | 32% |
| O=C1Nc2ccc(Cl)cc2/C1=N/N=C(c1ccccc1)c1ccccc1 | 91.9% |
| COc1ccc(C2=NOC(CC(=O)N(CCO)CCO)C2)cc1OC1CCCC1 (stereo not given) | 95.5% |
| CS(=O)(=O)Nc1cccc(C(=O)NCc2ccc(N3CCOCC3)cc2)c1 | 119% |
| COc1ccc(-c2nc3sc(C)cn3c2/C=C/C(=O)c2cc(OC)c(OC)c(OC)c2)cc1 | 57.1% |
| O=C(O)c1ccccc1Oc1cc(-c2ccco2)nc(OCCBr)n1 | 94.2% |
| Oc1cccc(Nc2nc(-c3ccccn3)cs2)c1 | 94.8% |
| CC(C)OC1=C(Cl)C(=O)c2ccccc2C1=O | 102% |
